Test results from PubChem BioAssay AID372 (MTDP, 2006).
The campaign covered roughly 100,000 compounds. About 770 (0.77%) were called active. Rule as the data show it: active = inhibition above about 50%; inactive = the rest. The sample as a whole holds a higher share of actives than the screen did.

These compounds were tested against Gag-Pol polyprotein (Human immunodeficiency virus type 1 group M subtype B (isolate HXB2)) (UniProt P04585) (assay: RNase H inhibition, HIV 1 Gag Pol polyprotein, FRET biochemical assay, screening (AID 372)). Conditions: HIV-1 RT RNase H, FRET RNA/DNA substrate fluorescence; at 10 µM; active compounds read high.

| Compound | inhibition |
| --- | --- |
| COc1ccc(Cl)cc1NC(=O)C(=O)NCc1ccncc1 | 59% (active) |
| O=C1CC(c2ccccc2)CC(O)=C1C=NCCN1CCNCC1 (centres undefined) | 0% (inactive) |
| Cc1cc(C)c(C#N)c(SCC(=O)c2ccc(O)c(O)c2)n1 | 70% (active) |
| CCCc1sc(NC(=O)c2ccc(OC)cc2)nc1-c1ccc(Br)cc1 | 42% (inactive) |
| O=C(/C=C/c1ccc(Cl)cc1)NC(=S)Nc1ccc(NC(=O)c2cccs2)cc1 | 24% (inactive) |
| CCc1c(C#N)c(N)nc(SCC(=O)c2ccc(C)cc2)c1C#N | 13% (inactive) |
| C/C(=N\NC(=O)c1cc(C)[nH]n1)c1ccc(N)cc1 | 5% (inactive) |
| O=C1/C(=C\c2ccc(-c3ccc([N+](=O)[O-])cc3)o2)SC(=S)N1c1ccc(O)cc1 | 52% (active) |
| Cc1ccc(-c2nc3cc(Cl)cc(Cl)c3o2)cc1NC(=O)Cc1ccc(Cl)cc1 | 38% (inactive) |
| O=C(c1nn2c(c1Br)NC(c1cccs1)CC2C(F)(F)F)N1CCOCC1 (centres undefined) | 0% (inactive) |
| COc1ccc(S(=O)(=O)N(CC(=O)NCCSCc2ccc(Cl)cc2)c2cc(C)cc(C)c2)cc1OC | 12% (inactive) |
| CCCC(=O)Nc1ccc(NC(=O)c2ccc(-c3ccc([N+](=O)[O-])cc3OC)o2)cc1 | 56% (active) |
| CCOc1ccc(C(=O)NCc2ccco2)cc1Cl | 6% (inactive) |
| COc1ccc2c(c1OC)C(=O)OC2Nc1cccc([N+](=O)[O-])c1 (centres undefined) | 1% (inactive) |
| O=C(O)c1ccc2c3c(cccc13)C(=O)N(c1ccccc1)C2=O | 21% (inactive) |
| Cc1cc(C=O)c(C)n1-c1ccc(Cl)cc1 | 10% (inactive) |
| O=C1C2C3C=CC(CC3)C2C(=O)N1/N=C/c1ccccc1O (centres undefined) | 0% (inactive) |
| CC(Nc1cc(N2CCN(C)CC2)ccc1[N+](=O)[O-])c1ccc(Br)cc1 (centres undefined) | 9% (inactive) |
| Cc1ccc(C(=O)Nc2ccccc2)cc1[N+](=O)[O-] | 7% (inactive) |
| O=[N+]([O-])c1ccc(N2CCN(S(=O)(=O)c3ccc4ccccc4c3)CC2)cc1N1CCCC1 | 5% (inactive) |
| O=C(O)c1cccc(N2C(=O)c3ccc(Br)cc3C2=O)c1 | 1% (inactive) |
| O=C1NC(=S)N(c2ccc(Cl)cc2)C(=O)/C1=C/c1ccc(-c2ccc(F)cc2)o1 | 25% (inactive) |
| O=C(N/N=C/c1cc([N+](=O)[O-])ccc1Cl)c1ccc(O)cc1 | 10% (inactive) |
| CC(C)(C)C1(O)CC(C(F)(F)F)=NN1C(=O)c1ccc([N+](=O)[O-])cc1 (centres undefined) | 18% (inactive) |
| CC(C)(C)N(Cc1ccccc1)C(=O)CCCN1C(=O)/C(=C/c2cccs2)SC1=S | 37% (inactive) |

| Compound | inhibition |
| --- | --- |
| COC(=O)c1cc(NC(=S)NC(=O)c2ccc(C)cc2)cc(C(=O)OC)c1 | 54% (active) |
| COc1ccc(-c2nc3cc(NC(=S)NC(=O)c4ccccc4C)ccc3o2)cc1Cl | 56% (active) |
| O=C(Nc1ccccc1)c1c(NC(=S)Nc2ccccc2)sc2c1CCCC2 | 46% (inactive) |
| O=C(/C=C/c1ccc(Cl)cc1)Nc1ccc(-c2nc3ccccc3o2)cc1 | 52% (active) |
| COc1ccccc1NC(=O)c1ccc(-c2ccc([N+](=O)[O-])cc2OC)o1 | 30% (inactive) |
| Cc1oc(C(C)(C)C)cc1C(=O)Nc1cccc(O)c1 | 1% (inactive) |
| O=C(Nc1cccc(-c2nc3cc(Cl)ccc3o2)c1)c1cccc(F)c1 | 21% (inactive) |
| Cc1ccc(OCC(=O)Nc2cccc(-c3nc4cc(Cl)ccc4o3)c2C)c(C)c1 | 27% (inactive) |
| Fc1ccccc1COc1cccc(/C=N/Nc2ccccc2)c1 | 11% (inactive) |
| Cc1ccc2oc(-c3ccc(NC(=O)c4cccnc4)cc3O)nc2c1 | 21% (inactive) |
| Nc1ccc(/C=C2/SC(=S)NC2=O)cc1 | 4% (inactive) |
| COc1ccc(C(=O)N2CCN(S(=O)(=O)c3ccccc3)CC2)cc1 | 21% (inactive) |
| CCOc1ccc(NC(=O)CSc2nc3ccccc3s2)cc1 | 10% (inactive) |
| CCOC(=O)C1=C(C)N=c2s/c(=C\c3ccc(-c4cc(C)c(C)c([N+](=O)[O-])c4)o3)c(=O)n2C1c1ccc(Cl)cc1 (centres undefined) | 37% (inactive) |
| COCCCNC(=O)COc1ccc(Cl)cc1C | 10% (inactive) |
| Ic1ccc(Nc2nc3ccccc3nc2Nc2ccc(I)cc2)cc1 | 34% (inactive) |
| O=C(N/N=C/c1cc(Cl)cc([N+](=O)[O-])c1O)/C(=C/C=C/c1ccccc1)NC(=O)c1ccccc1 | 19% (inactive) |
| Cc1cc2nc(-c3ccc(NC(=O)c4ccc(-c5ccccc5[N+](=O)[O-])o4)cc3)oc2cc1C | 52% (active) |
| CC(=O)C1=C(C)NC(SCC(=O)c2ccc(C)cc2)=C(C#N)C1c1ccc(Br)cc1 (centres undefined) | 18% (inactive) |
| O=C(c1ccc(Cl)c(Cl)c1)c1ccc(N2CCOCC2)c([N+](=O)[O-])c1 | 54% (active) |
| O=C1/C(=C/c2ccc(F)cc2)SC(=S)N1c1ccc(F)cc1 | 17% (inactive) |
| Clc1cccc(Cl)c1OCCCN1CCCCC1 | 2% (inactive) |
| COCCOC(=O)C1=C(C)NC(=O)CC1c1ccccc1Br (centres undefined) | 3% (inactive) |
| O=C(c1cccc(F)c1)N1CCN(C(=O)c2cccs2)CC1 | 7% (inactive) |
| O=P(CCCO)(c1ccc(Cl)cc1)c1ccc(Cl)cc1 | 1% (inactive) |

| Compound | inhibition |
| --- | --- |
| C=CC(=O)NC1(CCC)CCCCC1 | 11% (inactive) |
| COc1cccc(/C=C2/SC(NC(C)=O)=NC2=O)c1OC | 8% (inactive) |
| O=[N+]([O-])c1ccc(-c2ccc(/C=N/n3cnnc3)o2)c(Br)c1 | 12% (inactive) |
| Clc1ccc(COc2ccc(/C=N/n3cnnc3)cc2)c(Cl)c1 | 3% (inactive) |
| CC1=C(C(=O)OCc2ccccc2)C(c2ccccc2Br)C2=C(CC(c3ccccc3)CC2=O)N1 (centres undefined) | 32% (inactive) |
| O=C1C=CC(=O)N1c1ccc(-c2cc(-c3ccccc3)nc(-c3ccc(N4C(=O)C=CC4=O)cc3)n2)cc1 | 54% (active) |
| O=C1N=c2ccccc2=C1c1sc(=S)n(-c2ccc(F)cc2)c1O | 12% (inactive) |
| O=C1c2ccccc2C(=O)N1c1ccc(-c2nc3ccccc3[nH]2)cc1 | 0% (inactive) |
| Cc1ccc(S(=O)(=O)Oc2cccc(/C=C3\SC(N)=NC3=O)c2)cc1 | 15% (inactive) |
| Cc1ccc2c(c1)N(C(=O)c1ccccc1Br)C(C)(C)c1ssc(=S)c1-2 | 33% (inactive) |
| COc1ccc2oc(=O)c(C(=O)Nc3cccc([N+](=O)[O-])c3)cc2c1 | 55% (active) |
| O=C(COc1ccc(Cl)cc1Cl)Nc1ccc(O)c(-c2nc3ccccc3s2)c1 | 61% (active) |
| O=C(N/N=C/c1ccc(OC(=O)c2ccc(Br)cc2)cc1)c1cccc([N+](=O)[O-])c1 | 50% (active) |
| CS(=O)(=O)N/N=C/c1ccc2c(c1)OCO2 | 0% (inactive) |
| CCSCCOC(=O)C1=C(C)NC2=C(C(=O)CC(c3cccs3)C2)C1c1ccc(C)s1 (centres undefined) | 11% (inactive) |
| COc1ccc(C2CC(c3ccc(Cl)cc3)=NN2c2nc(-c3ccc(C)cc3)cs2)cc1OC (centres undefined) | 3% (inactive) |
| CCOc1ccc(N(CC(N)=O)S(=O)(=O)c2ccc(SC)cc2)cc1 | 0% (inactive) |
| CC(C)(C)c1cc(CCC(=O)NCCN2C(=O)c3ccccc3C2=O)cc(C(C)(C)C)c1O | 2% (inactive) |
| COc1ccc(C(=O)/C=C/c2ccc(NC(=O)c3ccc(I)cc3)cc2)cc1 | 60% (active) |
| O=C(NCCO)C(=O)Nc1ccccc1 | 0% (inactive) |
| COC(=O)C1CN(S(=O)(=O)c2ccccc2)CCN1S(=O)(=O)c1ccccc1 (centres undefined) | 2% (inactive) |
| Cc1ccc(OCCCNC(C)(C)C)c(C)c1 | 10% (inactive) |
| Cc1ccc(Cl)cc1NC(=O)C(=O)NN=C1CCN(C)CC1 | 0% (inactive) |
| O=C(Cn1cc(/C=C2/C(=O)NC(=O)N(c3cccc(Cl)c3)C2=O)c2ccccc21)Nc1ccccc1 | 32% (inactive) |
| COc1ccc(/C=C/C(=O)c2ccc(I)cc2)cc1 | 8% (inactive) |

| Compound | inhibition |
| --- | --- |
| O=C(/C=C/c1ccccc1)Nc1ccc(-c2nc3cc(NC(=O)/C=C/c4ccccc4)ccc3[nH]2)cc1 | 72% (active) |
| CCOc1ccc(N(CC(=O)Nc2cccc(C)c2)S(C)(=O)=O)cc1 | 17% (inactive) |
| Cc1ccccc1OCCNc1cc(N2CCOCC2)ccc1[N+](=O)[O-] | 10% (inactive) |
| O=C(Nc1ccc(F)cc1)c1sc2cc(Cl)ccc2c1Cl | 6% (inactive) |
| COc1ccc(N2C(=O)/C(=C/c3ccc(-c4ccccc4[N+](=O)[O-])o3)SC2=S)cc1 | 26% (inactive) |
| Cc1ccc2nc(-c3c(-c4ccccc4)c4cc(C)ccc4[nH]c3=O)cc(-c3ccccc3)c2c1 | 31% (inactive) |
| Clc1cccc(-c2ccc(/C=N/Nc3nc4ccccc4s3)o2)c1 | 4% (inactive) |
| O=C(COc1ccc([N+](=O)[O-])cc1)Nc1ccc2oc(-c3cccc(Cl)c3)nc2c1 | 9% (inactive) |
| CCOC(=O)C1=C(C)NC2=C(C(=O)CC(c3ccc(OC)cc3)C2)C1c1ccccc1OC(C)C (centres undefined) | 1% (inactive) |
| Cn1c(O)c(C(=NCc2ccccc2)c2ccccc2)c(=O)n(C)c1=O | 8% (inactive) |
| C(=NN1CCN(c2ccccn2)CC1)c1cccc(OCc2ccccc2)c1 | 0% (inactive) |
| O=C1NC(=S)S/C1=C\c1ccc(N2CCCC2)cc1 | 54% (active) |
| O=C(COc1ccccc1)Nc1ccc(-c2nc3cc(Cl)ccc3o2)cc1 | 23% (inactive) |
| Br/C(=C\c1ccccc1)C1Nc2cccc3cccc(c23)N1 | 21% (inactive) |
| O=C(N/N=C/c1cccc(Br)c1)C(=O)N1CCCC1 | 15% (inactive) |
| Cc1ccc2nc(-c3ccc(NC(=S)NC(=O)c4ccc(F)cc4)cc3)oc2c1 | 45% (inactive) |
| COc1ccc(-c2csc(/C(C#N)=C/c3ccc(O)cc3)n2)cc1OC | 24% (inactive) |
| O=C1C(=Cc2ccc(Oc3ccc(C(F)(F)F)cc3[N+](=O)[O-])c(Cl)c2)C(=O)c2ccccc21 | 16% (inactive) |
| O=C1NC(=S)S/C1=C\c1cc([N+](=O)[O-])ccc1OCCOc1ccccc1Cl | 55% (active) |
| O=C(NCCOc1cccc2ccccc12)Nc1cccc2ccccc12 | 51% (active) |
| Cc1cccc(C)c1NC(=S)NC(=O)c1ccc(Br)cc1 | 2% (inactive) |
| Clc1cccc(OCCCCN2CCOCC2)c1Cl | 55% (active) |
| O=S(=O)(NC1CCCCCCC1)c1ccc(F)cc1 | 7% (inactive) |
| Cc1nn(S(=O)(=O)c2ccc([N+](=O)[O-])cc2)c(C)c1Sc1ccc([N+](=O)[O-])cc1 | 18% (inactive) |
